Assay outcomes from PubChem BioAssay.
Hits are enriched below; roughly 2.7% of the tested compounds scored in any of these assays.
HIV Env fusion: inhibitors of HIV Env-mediated cell fusion; HeLa-JRFL Env/CEM21 cell fusion, luciferase; inhibition, % at 12.3 µM; 360,000 tested, 1.1% active;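 active = mean replicate inhibition score of at least 50 and every replicate individually at or above 50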
F508del corr: CFTR F508del correction in bronchial cells. CFBE cells, YFP halide quenching; stimulated with forskolin plus potentiator P3; % fluorescence drop versus neutral controls. activity (quench increase), % at 7.58 µM. 350,000 tested, 0.36% active. AID 720511;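 active = mean added fluorescence quench of at least 8% versus neutral control, with both replicates also reaching 8%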;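 note: cells transiently co-express mutant CFTR-F508del with the halide-sensitive YFP; corrector assay measuring rescue of mutant channel to the surface after 24 h compound exposure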
GSIS activator: GLuc luminescence reporter in INS-1E cells, primary screen for activators of glucose-dependent secretion of insulin. activation, % at 16.6 µM. 370,000 tested, 0.61% active. INS-1E GLuc reporter insulin secretion, 2-3 h. AID 743287;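 active = lowest replicate activation of at least 40%, so every replicate reaches that level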
Wnt act: activates Wnt/beta-catenin signaling in a reporter cell assay | activation, % at 9.35 µM | activator, plate reader | 300,000 tested, 1.2% active | AID 743398; in the data active = activation above about 30%, passing the limit was not always enough
MITF act: increases MITF-driven TRPM1 promoter luciferase signal. activation, % at 12.5 µM. AID 588334. 300,000 tested, 0.75% active. SK-MEL-5 TRPM1-promoter luciferase, 24 h; % of positive control, neutral wells = 0;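 active = mean activation of at least 80% with every replicate also reaching 80%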
Numbers stand for hits; ! = not confirmed by another sample; [ ] = another dose, or the depositor's remark.

COc1cc(C(=O)O[C@H]2CC(C)=CC[C@@]3(C)CC[C@@](O)(C(C)C)[C@H]23)ccc1O was read as HIV Env fusion 88, F508del corr inactive, GSIS activator inactive, Wnt act inactive and MITF act inactive.
Screening CCCC[C@H](CN(N=O)[C@@H](Cc1ccccc1)CN(C)N=O)N(CCc1ccccc1)N=O returned HIV Env fusion 88, F508del corr inactive, GSIS activator inactive, Wnt act inactive and MITF act inactive.
For COc1cc(-c2c(-c3cc(OC)c(OC)c(OC)c3)noc2C)ccc1F the results were HIV Env fusion 68.1, F508del corr inactive, GSIS activator inactive and Wnt act inactive.
For C[C@@H]1CN([C@H](C)CO)C(=O)Cc2cc(NC(=O)Nc3cccc4ccccc34)ccc2O[C@@H]1CN(C)S(=O)(=O)c1cccs1 the results were HIV Env fusion inconclusive, F508del corr inactive and GSIS activator inactive.
Screening N#Cc1cccc(-c2ccc(C3[C@H]4CNC[C@@H]3N4Cc3cc(-c4ccccc4)on3)cc2)c1 (stereo partly drawn) returned F508del corr inactive and GSIS activator 72.3!.
For Cc1ccc(-n2nnnc2SCC(=O)NC(C(=O)O)(c2ccccc2)c2ccccc2)cc1C the results were HIV Env fusion inactive, F508del corr 13, GSIS activator inactive, Wnt act inactive and MITF act inactive.
COCC1CCN(C(=O)c2cc(COc3ccc(F)cc3F)on2)C1 (stereo not drawn) was read as HIV Env fusion inactive, F508del corr inactive, GSIS activator inactive, Wnt act inactive and MITF act inactive.
C/C(N)=C(/C#N)C(=O)CSc1nnc(Nc2ccccc2)s1 was read as HIV Env fusion inactive, GSIS activator inactive, Wnt act 39 and MITF act inactive.
`C[C@@H]1CN([C@H](C)CO)C(=O)CCCn2cc(nn2)CO[C@H]1CN(C)S(=O)(=O)c1cccs1` gave HIV Env fusion inactive, F508del corr inactive, GSIS activator 41! and Wnt act inactive.
Screening C[C@H]1CCCCO[C@H](CN(C)C(=O)Nc2ccc3c(c2)OCO3)[C@@H](C)CN([C@@H](C)CO)C(=O)c2cc(NC(=O)Nc3cccc4ccccc34)ccc2O1 returned HIV Env fusion inactive, F508del corr inactive and GSIS activator inactive.
Screening CC(C)NC(=O)Nc1ccc2c(c1)C(=O)N([C@H](C)CO)C[C@H](C)[C@@H](CN(C)C(=O)Nc1ccc(F)cc1)O2 returned HIV Env fusion inactive, F508del corr inactive and GSIS activator inactive.
O=c1oc(CCCO)cc2ccc(C#Cc3cccnc3)cc12 was read as HIV Env fusion inactive, F508del corr inactive, Wnt act inactive and MITF act inactive.
For O=C(NCc1ccccc1)c1ccc(C(=O)NCc2ccccc2)cc1 the results were HIV Env fusion 81.9, F508del corr inactive, GSIS activator inactive, Wnt act inactive and MITF act inactive.
For Cc1ccc2nc(N3C(=O)CNC3=S)sc2c1 the results were HIV Env fusion inactive, F508del corr inactive and Wnt act inactive.
`COc1ccc(-c2ccc(-c3noc(C(C)C)n3)c(OC)n2)cc1` gave MITF act inactive.
CN(C)C(=S)Nc1ccc([N+](=O)[O-])cc1 was read as HIV Env fusion inactive, GSIS activator 68.4 and MITF act inactive.
`C[C@@H]1CN([C@@H](C)CO)C(=O)c2ccccc2-c2ccccc2CO[C@@H]1CN(C)C(=O)Nc1ccccc1C(F)(F)F` gave HIV Env fusion inactive, F508del corr inactive and GSIS activator inactive.
Screening Fc1ccc(NC(=S)N2CCCN(c3ccc(C(F)(F)F)cn3)CC2)c(F)c1 returned HIV Env fusion 61, F508del corr inactive, GSIS activator inactive, Wnt act inactive and MITF act inactive.
O=C(C[C@@H]1CC[C@H]2[C@@H](COC[C@H](O)CN2C(=O)Nc2cc(Cl)cc(Cl)c2)O1)NCC1CC1 was read as F508del corr inactive and GSIS activator inactive.
`Cc1ccc(-c2ccc(C3[C@@H]4CN(Cc5ccccc5)C[C@H]3N4)cc2)cc1` (stereo partly drawn) gave GSIS activator inactive.
Screening COCc1[nH]nc2c1C(c1ccc(C)cc1)NC2=O (stereo not drawn) returned HIV Env fusion inactive, F508del corr inactive, GSIS activator 50 and Wnt act inactive.
CNC(=S)Nc1ccc([N+](=O)[O-])cc1C was read as HIV Env fusion inactive, F508del corr inactive, GSIS activator inactive, Wnt act inactive and MITF act inactive.
COc1ccccc1CN1C(=O)c2ccccc2[C@](Cc2ccccc2I)(C(=O)NCc2ccccc2)[C@@H]1c1ccc(CO)cc1 was read as HIV Env fusion 60[16.7 µM] and F508del corr inactive.
O=C(COc1ccccc1Cl)NCCC1=CCCCC1 was read as HIV Env fusion inactive, GSIS activator inactive and MITF act inactive.
For CCCCNC(=O)C1CC(c2cccc(F)c2)=NO1 (stereo not drawn) the results were HIV Env fusion inactive, F508del corr inactive, GSIS activator inactive, Wnt act 32 and MITF act 89.
For C#CC(=O)N(c1cc(OC)ccc1OC)C(C(=O)NC1CCCC1)c1cccs1 (stereo not drawn) the results were MITF act inactive.
Brc1ccccc1-n1nnc(-c2cnc3ccccc3c2)n1 was read as HIV Env fusion inactive, F508del corr inactive, Wnt act 42.7 and MITF act inactive.
For COc1ccccc1/C=C/C=N/NC(=O)CCn1cnc2ccccc21 the results were HIV Env fusion inactive, F508del corr 13, GSIS activator inactive and Wnt act inactive.
For CO[C@@H]1CN(C)C(=O)c2cc(NS(=O)(=O)c3ccc(-c4ccccc4)cc3)ccc2OC[C@H](C)NC[C@H]1C the results were HIV Env fusion inactive, F508del corr inactive and GSIS activator inactive.
For COc1cc(C)ccc1OCc1cc(C(=O)N2CCC(c3ccc(F)cc3)C2)no1 (stereo not drawn) the results were HIV Env fusion inactive, F508del corr inactive, GSIS activator inactive, Wnt act 41 and MITF act 82.
Screening O=C(NC1CCN(Cc2ccccc2)CC1)c1ccccc1 returned HIV Env fusion inactive, F508del corr inactive, GSIS activator inactive, Wnt act inactive and MITF act inactive.
CC(=O)Cn1nnc2sc(-c3ccccc3)cc2c1=O was read as HIV Env fusion inactive, F508del corr inactive, GSIS activator inactive, Wnt act inactive and MITF act 88.8.
Screening COc1ccc(NC(=O)Nc2ccc3c(c2)[C@@H]2C[C@@H](CC(=O)N4CCc5ccccc5C4)O[C@H](CO)[C@@H]2O3)cc1 returned HIV Env fusion inactive, F508del corr inactive and GSIS activator inactive.
COc1cccc(S(=O)(=O)N2C[C@@H]3N[C@H](C2)C3c2ccc(-c3cccc(C)c3)cc2)c1 (stereo partly drawn) was read as F508del corr 12! and GSIS activator inactive.
